Screens as filed in PubChem BioAssay.
Shown are actives, neighbours in structure and some others; about 3.4% of the full set was active somewhere.
RGS12 GoLoco inh: inhibitors of human Gai1-RGS12 GoLoco interaction (red fluorophore) | P63096 | hit rate 0.44% among 230,000 | Gai1:RGS12 GoLoco peptide FP, rhodamine, 10 min | Potency, µM (doses to about 61.6 µM), actives largely listed as inhibitors; active = well fitted inhibition curve with a large enough effect, not every such curve was filed as active; inactive = no such curve, though single readings can be large or run the other way; also: nearly all actives have a fitted effect of over 30% in size
Target sequence (P63096 whole entry, looked up): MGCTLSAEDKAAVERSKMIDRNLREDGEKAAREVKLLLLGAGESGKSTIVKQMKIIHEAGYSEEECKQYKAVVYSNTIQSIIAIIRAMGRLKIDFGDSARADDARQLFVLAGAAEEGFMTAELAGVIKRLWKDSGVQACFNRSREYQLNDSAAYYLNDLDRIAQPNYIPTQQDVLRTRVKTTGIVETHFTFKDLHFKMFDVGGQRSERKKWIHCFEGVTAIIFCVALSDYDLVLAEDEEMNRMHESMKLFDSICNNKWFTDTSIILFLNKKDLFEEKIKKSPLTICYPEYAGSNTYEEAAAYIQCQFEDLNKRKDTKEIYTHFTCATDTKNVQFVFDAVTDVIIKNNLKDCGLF
Tau fluor cs: counter-screen for tau fibril formation inhibitors. tau K18 P301L Alexa594 fluorescence, heparin fibrillization. Potency, µM (series often up to 57.7 µM). hit rate 0.93% among 280,000. AID 1463; also: nearly all actives have a fitted effect of over 55% in size
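Human K18 P301L tau (15 uM unlabeled plus 0.24 uM Alexa 594-labeled, final) in 100 mM sodium acetate pH 7 was mixed with compound and 20 uM heparin and incubated 6 hr at 37 C.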
KDM4E inh: blocks human JMJD2E demethylase activity; B2RXH2; JMJD2E catalytic domain, FDH-coupled NADH fluorescence (FDH is formaldehyde dehydrogenase); Potency, µM (highest dose often 57.1 µM), usual class: inhibitors; hit rate 1.6% among 230,000; AID 2147; active = well fitted inhibition curve with a large enough effect, not every such curve was filed as active; inconclusive = small, poorly fitted or top-dose-only effect, or another doubt; inactive = no such curve, though single readings can be large or run the other way; also: nearly all actives have a fitted effect of over 50% in size
Target sequence (B2RXH2 1-337 limits assumed): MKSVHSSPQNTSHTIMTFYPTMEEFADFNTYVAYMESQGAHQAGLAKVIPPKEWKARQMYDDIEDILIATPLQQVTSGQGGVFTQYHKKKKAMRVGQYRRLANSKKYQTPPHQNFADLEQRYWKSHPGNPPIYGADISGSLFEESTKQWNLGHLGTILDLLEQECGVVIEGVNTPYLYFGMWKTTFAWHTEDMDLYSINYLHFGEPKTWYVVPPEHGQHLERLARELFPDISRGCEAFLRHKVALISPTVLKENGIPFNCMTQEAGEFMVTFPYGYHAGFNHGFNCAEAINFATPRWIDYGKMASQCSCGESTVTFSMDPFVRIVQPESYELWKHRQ
Tau FP inhib: tau fibrillization inhibition (FP). K18 P301L tau heparin fibrillization, Alexa594 FP, 6 h. Potency, µM (titrated, usually from 57.7 µM), actives largely listed as inhibitors. hit rate 0.39% among 280,000; also: nearly all actives have a fitted effect of over 55% in size
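Quantitative HTS format: compounds meet 15 uM recombinant K18 P301L tau and Alexa 594-tau tracer in 100 mM sodium acetate pH 7; 20 uM heparin triggers fibrillization at 37 C over 6 hr; FP gives the signal.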
Tau ThT inhib: inhibitors of human tau fibril formation, thioflavin T binding; P10636; recombinant tau K18 P301L (four-repeat tau fragment), heparin-induced fibrillization, ThT fluorescence; Potency, µM (series often up to 57.4 µM), most hits filed as inhibitors; hit rate 2.1% among 270,000; also: nearly all actives have a fitted effect of over 55% in size
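Recombinant human tau K18 fragment […] carrying P301L, 15 uM unlabeled plus 0.24 uM Alexa 594-labeled, was fibrillized with 20 uM heparin in 100 mM sodium acetate pH 7 for 6 hr at 37 C; 30 uM ThT fluorescence read after 1 hr.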
Numbers stand for hits; 0 = inactive; ? = inconclusive; - = no result given; ! = a repeat was not active; [ ] = dose if it differs, or a comment. Unless noted, calls follow the shape of the dose curve; as a rule, active = well fitted curve in the direction sought with a large enough effect; inconclusive = small, poorly fitted or top-dose-only effect, or another doubt; inactive = no such curve, though single readings can be large; an effect the other way counts as inactive or inconclusive.

SMILES | RGS12 GoLoco inh | Tau fluor cs | KDM4E inh | Tau FP inhib | Tau ThT inhib
CCOC(=O)c1c(C)c(-c2ccccc2)n(CC(=O)NC2CCCCCC2)c1C | - | 0 | - | 0 | 0
Cc1cc(C2CCCCC2)n(O)c(=O)c1 | 0 | 0 | 10µM | 0 | 0
Cc1c(C(=O)Nc2nc(-c3ccc(F)cc3)ns2)oc2ccc(Cl)cc12 | - | 0 | - | 0 | 0
Cc1cc(C)cc(NS(=O)(=O)c2ccc3[nH]cc(C(=O)N4CCCCCC4)c(=O)c3c2)c1 | - | 0 | - | 0 | 0
CCc1cc(C(c2ccc(F)cc2)N2CCOCC2)c(NC(=O)c2ccccc2)s1 (centres undefined) | 0 | ? | 0 | 0 | 32µM
Cc1cccc(NC2=Nc3ccccc3N3C2=Nc2c(c(C)nn2-c2ccccc2)C3c2ccc(O)c(O)c2)c1 (centres undefined) | 0 | ? | ? | 0 | 0
CCCNC(=O)CSc1nc2nc(C)c(Cc3ccccc3Cl)c(C)n2n1 | - | 0 | - | 0 | 0
O=C1CC(c2cccc(O)c2)c2c(nc(SCc3ccccc3F)[nH]c2=O)N1 (centres undefined) | - | 0 | - | 0 | 0
CCCCC1=CC2=C(c3ccco3)C(=O)C(C)(OC(=O)c3ccc(OC)cc3)C(=O)C2=CN1CCc1ccccn1 (centres undefined) | 0[14.2 µM] | 0[11.6 µM] | 8.91µM! | 0[11.6 µM] | ?
COc1cc(OC)c(NC(=O)Nc2sc3nc4n(c(=O)c3c2C)CCC(C)CC4)cc1Cl (centres undefined) | - | 4µM[quencher] | - | 0 | ?
COc1ccc(SN=C2C(C)=CC(=O)C=C2C)cc1 | 0 | ? | 0 | ? | 2.8µM
CCOC(=O)C1=C(O)c2ccccc2C(=O)/C1=C\c1ccc(CC)cc1 | 0 | ? | ? | 20µM | 14.1µM
COc1cc2c(cc1NC(=O)COc1ccc(Br)c(C)c1)oc1ccccc12 | - | 0 | - | 0 | ?
CCOC(=O)c1[nH]c(C)c(CCC(=O)N2CCN(c3cc(C)ccc3C)CC2)c1C | - | 0 | - | 0 | 0
O=C(Cn1c(=O)n2nc(-c3cccc(F)c3)nc2c2ccccc21)N1CCN(c2ccccc2F)CC1 | - | 0 | - | 0 | 0
CS(=O)(=O)c1cc([N+](=O)[O-])c(Sc2nc3ccccc3[nH]2)c([N+](=O)[O-])c1 | 7.9µM | 0 | 0 | 0 | 0
COc1ccc(Nc2nc(C)c(-c3ccccc3)s2)cc1 | 0 | 8.9µM[quencher] | ? | 0 | 5.6µM
Cc1ccc(C2CC(=O)N3CN(c4ccc(Br)cc4)CSC3=C2C#N)o1 (centres undefined) | 0 | 0 | 0 | ? | ?
O=[N+]([O-])c1ccc(N2CCCCC2)nc1N1CCCCC1 | 0 | 0 | 0 | 0 | ?
COc1cccc(NS(=O)(=O)c2ccc3[nH]cc(C(=O)NC4CCCCC4)c(=O)c3c2)c1 | - | 3.55µM[quencher] | - | 7.08µM | ?
Nc1ccc(-c2nc3ccc(N)cc3s2)cc1 | 0 | ? | ? | 0 | 11µM
Cc1cccc2c1-c1sc(C(=O)N3CCN(c4ccccc4)CC3)cc1CO2 | - | 0 | - | 0 | ?
COCc1cc(C)nc(OCC(=O)N/N=C/c2ccccc2O)c1C#N | 0 | 0 | 25µM | 0 | 0
COc1ccc(C(=O)NCC(c2ccc(N(C)C)cc2)N2CCc3ccccc32)cc1 (centres undefined) | - | ? | - | ? | 16µM
O=C(Nc1ccccc1)N(O)c1ccc(Cl)cc1 | 0 | 0 | 0 | ? | 25µM
SMILES | RGS12 GoLoco inh | Tau fluor cs | KDM4E inh | Tau FP inhib | Tau ThT inhib
NC(=S)n1[nH]c(-c2ccc([N+](=O)[O-])cc2)c(N=Nc2ccc(O)cc2)c1=O | 0 | ? | 0 | 0 | 3.2µM
COCCN1C=C2C(=O)C(C)(OC(=O)C3CCCC3)C(=O)C(c3ccccc3)=C2C=C1CCCC(=O)OC (centres undefined) | 0[14.2 µM] | 0[11.6 µM] | ? | 0[11.6 µM] | 0[11.5 µM]
O=c1c(N2CCN(c3ccccc3)CC2)csc2ccc(Cl)cc12 | - | ? | - | 0 | 13µM
COC(=O)C(=Cc1ccccc1[N+](=O)[O-])C(=O)OC | 0 | 0 | 0 | ? | 25µM
CCCn1c2ccccc2c2cnn(CC(=O)NCCCN(Cc3ccccc3)C(C)C)c(=O)c21 | - | 0 | - | 0 | 0
CC1OC2(C)OC(=N)C1(C#N)C(C#N)(C#N)C2c1ccccc1 (centres undefined) | 0 | 0 | 0 | 0 | 0
Cc1cccc(-n2c3nc(=O)[nH]c(=O)c-3cc3ccc(Cl)cc32)c1C | - | 0 | - | 0 | 0
Cc1ccsc1/C=N/N=C1\C(=O)Nc2ccccc21 | 0 | ? | 0 | 0 | 14µM
CCOc1cc(/C=C(\C#N)c2[nH]nc(N)c2C#N)ccc1O | 0 | ? | ? | 0 | 14.1µM
CCOc1ccc(NC(=S)Nc2cccc3cnccc23)cc1 | 0 | 0 | ? | 0 | ?
O=C1c2c([N+](=O)[O-])cc([N+](=O)[O-])cc2S(=O)N1Cc1ccccc1 (centres undefined) | 0 | 0 | ? | ? | 31.6µM
COc1ccc(NC(=O)/C=C/c2ccccc2[N+](=O)[O-])c(OC)c1 | 0 | ? | 0 | 0 | 13µM
Cc1cccc(CCNc2ncnc3onc(-c4ccc(Cl)cc4)c23)c1 | - | 0 | - | 0 | 0
NC(=O)C1(N2CCCCC2)CCN(C(=S)NCCc2ccccc2)CC1 | 0 | 0 | 0 | 0 | 0
CCC1Oc2ccccc2N(CC(=O)NCc2ccccc2)C1=O (centres undefined) | - | 0 | - | 0 | 0
CCCCC(=O)Nc1ccccc1C(C)C | 0 | 0 | 0 | 0 | 0
CCc1ccc(CN(Cc2ccco2)c2cnc(S(C)(=O)=O)nc2C(=O)Nc2cccc(C)c2)cc1 | - | 0 | - | 0 | 0
COc1ccc(C(=O)CCC(=O)Nc2cccc(C(C)=O)c2)cc1 | - | 0 | - | 0 | 0
CCN1C(=O)/C(=c2\sc3nc(=O)c(Cc4ccccc4)nn3c2=O)c2ccccc21 | 0 | 0 | 0 | 0 | 20µM
O=C(/C=C/c1ccc(Cl)cc1)N1CCN(c2ccc(Cl)cc2[N+](=O)[O-])CC1 | 0 | 0 | 0 | 0 | 7.94µM
COc1cc(NC(=O)N2CCSc3ccccc32)cc(OC)c1OC | - | 0 | - | 0 | 0
CC1=Nc2ccccc2/C1=C\c1sc(Nc2ccc(C)cc2)nc1O | 0 | 11µM[quencher] | 0 | ? | 7.9µM
COc1ccc(OC)c(-c2csc(NC(=O)CSc3ccc(Br)cc3)n2)c1 | 0 | ? | 0 | ? | 0
CCOc1ccc(Nc2nc(C)c(NC(=O)c3cccc(OC)c3)c(Nc3ccc(OCC)cc3)n2)cc1 | - | 11µM[quencher] | - | 0 | ?
CCc1ccccc1NC(=O)Nc1nnc(N(C)Cc2ccccc2)s1 | - | 0 | - | 0 | 0
SMILES | RGS12 GoLoco inh | Tau fluor cs | KDM4E inh | Tau FP inhib | Tau ThT inhib
NNC(=O)c1ccc2ccccc2n1 | 0 | 0 | 0 | 0 | ?
Nc1ccc(N2CCN(c3ccc(F)cc3)CC2)cc1 | 0 | ? | 0 | 0 | 12.6µM
COc1c(C)cc(S(=O)(=O)Nc2cccc(-c3ccc(N4CCOCC4)nn3)c2)c(C)c1C | - | 0 | - | 0 | 0
COc1ccc(OC)c(NC(=O)/C=C/c2ccccc2[N+](=O)[O-])c1 | 0 | ? | 0 | ? | ?
CCOc1ccc(CCNC(=O)c2ccc(-c3nc(COc4ccc(C)cc4)c(C)o3)cc2)cc1 | - | 0 | - | 0 | 0
CC(=O)c1ccc(NC(=O)c2c3c(nc4ccccc24)C(=O)N(C2CCCCC2)C3)cc1 | - | 0 | - | 0 | 0
CCCCC(=O)Nc1nc(C)c(-c2csc(Nc3ccccc3OC)n2)s1 | 0 | 15.8µM[quencher] | 0 | 0 | ?
Cc1onc(-c2c(Cl)cccc2Cl)c1C(=O)NC(=S)Nc1sc2c(c1C(N)=O)CCC(C)C2 (centres undefined) | 0 | 0 | 0 | 0 | 0
